Data on 40 compounds can be found in PubChem BioAssay (Tox21).

Inconclusive results are not listed. Where a call stands in place of a potency, no number is given. A number with no mark means an inactive call. Calls of active or inactive are those of the source. Calls follow the shape of the dose curve; as a rule, active = well fitted activation curve with a large enough effect in the repeat runs; inconclusive = weak or mixed curves; inactive = flat fitted curve, though single readings scatter.

The test can be described thus: A CellTox Green Cytotoxicity Assay to monitor cytotoxicity in HepG2 cells - 32 hour (AID 1224883). Also: nearly all actives have a fitted effect of over 50% in size. Particulars: CellTox Green fluorescence; series mostly up to 76.8 µM. The text has this:
National Center for Advancing Translational Sciences [NCATS]
NIH Chemical Genomics Center [NCGC]
U.S. Environmental Protection Agency [EPA]
National Institutes of Environmental Health Sciences [NIEHS]
National Toxicology Program [NTP]
Cell-based models are critical for drug discovery. Determining the natural cytotoxic effects resulting from test compounds is an essential research activity. A CellTox Green Cytotoxicity Assay to monitor cytotoxicity in real time of continues cell culture during 40 hours of the compound treatment was used to screen Tox21 10K library compounds in HepG2 cells. CellTox Green Cytotoxicity Assay is a nonlytic, homogeneous, biofluorescent method to measure cytotoxicity in cell culture after experimental manipulation. The assay system uses a proprietary asymmetric cyanine dye that is excluded from viable cells but preferentially stains the dead cell's DNA. […] Viable cells produce no appreciable increases in fluorescence. Therefore, the fluorescence signal produced by the binding interaction with dead cell DNA is proportional to cytotoxicity.
The mixture of HepG2 cell suspension and reagents were dispensed at 600cells/6 ul/well in 1536-well tissue culture treated black solid bottom plates using a Multidrop dispenser. After the assay plates were incubated at a 37 C/5% CO2 incubator for 5 hours, 23 nL of compounds dissolved in DMSO, positive and negative controls was transferred to the assay plate by a pintool work station. The plates were incubated at 37 C for 40 hours. The fluorescence intensity were measured at 0h, 8h, 16h, 24h, 32h and 40h time points using ViewLux plate reader during compound treatment.
With `CCN1C=CN(C)C1C` (stereo not given), the Potency entry was “inactive”. Still for that read-out and setting: to `CN1[C@@H]2CC[C@H]1CC(OC(=O)C(O)c1ccccc1)C2` (stereo not given in full) belongs “inactive”. Still for that read-out and setting: to `CCCCOCCOC(=O)CCCCCCCCC(=O)OCCOCCCC` belongs “inactive”; to `CCC(C)(CCCC(C)C)OC(C)=O` (stereo not given), “inactive”. Still for that read-out and setting: the same measure for `CCOc1ccc2nc(S(N)(=O)=O)sc2c1`: “inactive”; for `CC[N+](CC)(CC(=O)Nc1c(C)cccc1C)Cc1ccccc1` (tested in a mixture with another compound): “inactive”. Take `C[N+]1(C)[C@@H]2CC(OC(=O)[C@H](CO)c3ccccc3)C[C@H]1[C@@H]1O[C@@H]12` (stereo not given in full): the Potency result is “inactive”. For the compound `CCOC(=O)c1cnc2c(cnn2CC)c1NN=C(C)C`, the Potency entry was “inactive”. The same measure, in the same setting: to `CC(=O)OCC(=O)[C@@]1(O)[C@H](C)C[C@H]2[C@@H]3CCC4=CC(=O)C=C[C@]4(C)[C@@]3(F)[C@@H](O)C[C@@]21C` belongs “inactive”; to `CC(C)=CCC/C(C)=C/C#N`, “inactive”. Still for that read-out and setting: to `COc1cc(C(=O)OC(COCCC(C)C)CN2CCOCC2)cc(OC)c1OC` (stereo not given) belongs “inactive”; to `NC(=O)Cc1cccc2ccccc12`, “inactive”. Same read-out and setting: the same measure for `CCCO[Si](OCCC)(OCCC)OCCC`: “inactive”; for `CC/C=C\CCOC(C)OCC` (stereo not given): “inactive”; for `CN1CCC(=C2c3ccccc3CCc3cccnc32)CC1`: “inactive”. Consider `NC(N)=NCCN1CCCCCCC1`, for which the cytotoxicity increase is -12.8% [at 0.29 µM]. Turning to `CCCCCCC1CCC(=O)O1` (stereo not given), the Potency result was “inactive”. As to `CCC1C(=O)OCC1Cc1cncn1C` (stereo not given), the Potency result was “inactive”. In the case of `CC(C)(C)C(=O)c1ccccc1`, the Potency result is “inactive”.

For the compound `CC(=O)c1cnccn1`, the Potency entry is “inactive”. As to `Cc1ccc(-c2ncc(Cl)cc2-c2ccc(S(C)(=O)=O)cc2)cn1`, the Potency result is “inactive”. The same measure, in the same setting: to `Nc1ccn([C@@H]2O[C@H](CO)[C@@H](O)C2O)c(=O)n1` (stereo not given in full) belongs “inactive”; to `C=C[Si](OC(C)=O)(OC(C)=O)OC(C)=O`, “inactive”; to `Nc1ccncc1N`, “inactive”. The same measure, in the same setting: to `CCNS(=O)(=O)c1ccc(C)cc1` belongs “inactive”; to `[O-][n+]1cccc(CO)c1`, “inactive”; to `NS(=O)(=O)Cc1noc2ccccc12`, “inactive”. The same measure, in the same setting: the same measure for `O=C(O)CNC(=O)c1ccc(CO)o1`: “inactive”; for `CC(C)[C@H]1CC[C@@H](C)CC1=O`: “inactive”; for `O=C(c1ccccc1)C1(O)CCCCC1`: “inactive”. As for `CC(=O)N[C@H]1[C@H]([C@H](O)[C@H](O)CO)OC(C(=O)O)=C[C@@H]1N=C(N)N`, the Potency result is “inactive”.

Regarding `C1CCC2=NCCCN2CC1`, the Potency result was “inactive”. Take `C[N+]1(CC2COC(c3ccccc3)(c3ccccc3)O2)CCCCC1` (stereo not given): the cytotoxicity increase was -0.506% [at 15.8 µM].

With `Cc1onc(-c2c(Cl)cccc2Cl)c1C(=O)Cl`, the Potency result is “inactive”.

With `NC(=O)N[C@@H](CCC(=O)O)C(=O)O`, the Potency result was “inactive”.

Take `NC(=O)NC1N=C([O][Al])NC1=O` (stereo not given): the Potency result is “inactive”. Same read-out and setting: the same measure for `c1coc(CNc2ncnc3nc[nH]c23)c1`: “inactive”. As for `COCCOCC(OC)OC`, the Potency result was “inactive”.

`COC(=O)Nc1ccc(Cl)c(Cl)c1`: the Potency result was “inactive”.

`C=COC(=O)C(C)(CC)CCC(C)C` (stereo not given): the Potency entry was “inactive”.
